Assay [1] concerns the target chimpanzee Androgen Receptor (AR), AR (gene 747460) (UniProt O97775). The assay can be described thus: NVS_NR_cAR: NovaScreen (NVS) Nuclear Receptor Binding Assay for chimpanzee Androgen Receptor (AR) (AID 2283346). Summed up: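 Cell-free radioligand displacement using receptor protein extracted from Sf9/Sf21 cells; bound radioligand measured by scintillation counting 72 hours after chemical dosing. Loss of signal versus DMSO baseline indicates binding; primary screen single-concentration in duplicate at 25 uM, actives followed in concentration series.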

Assay [2] addresses Estrogen receptor (Homo sapiens) (UniProt P03372). The assay is described as follows: NVS_NR_hER: NovaScreen (NVS) Nuclear Receptor Binding Assay for human Estrogen Receptor (ER) (AID 2283348). Summed up: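 Radiodetection of ligand displacement in a lysate-based, cell-free format using MCF7 extracts, read at 18 hours. Duplicate 25 uM primary testing, then concentration series for actives.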

For assay [3] the target is unchanged. The assay can be described thus: OT_ER_ERaERa_1440: Odyssey Thera (OT) 24-hour HEK293T Protein-Complementation Assay for Estrogen Receptor-alpha/-alpha Homodimer (AID 2283349).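 Further: hits raise fluorescence above DMSO for agonists and antagonists alike.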 The essentials: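 Stably transfected HEK293T; ERα LBD homodimer PCA. 24 h dosing, fluorescence intensity read, gain-of-signal vs DMSO.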
Assay [4] deals with T1, Estrogen receptor (Homo sapiens) + Estrogen receptor beta (Homo sapiens) (UniProt P03372+Q92731). The assay can be described thus: OT_ER_ERaERb_0480: Odyssey Thera (OT) 8-hour HEK293T Protein-Complementation Assay for Estrogen Receptor-alpha/-beta Heterodimer (AID 2283352). Summed up:
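Increase in mean fluorescence intensity, measured by laser scanning plate cytometry, reported ER-alpha/ER-beta LBD complementation in HEK293T cells after 8 h chemical exposure. DMSO served as baseline; basal signal is low, punctate and cytoplasmic.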

Assay [5] addresses Estrogen receptor beta (Homo sapiens) (UniProt Q92731). The assay is described as follows: OT_ER_ERbERb_0480: Odyssey Thera (OT) 8-hour HEK293T Protein-Complementation Assay for Estrogen Receptor-beta/-beta Homodimer (AID 2283357).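 Further: active means signal gain over DMSO baseline.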 The essentials:
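Fluorescence gain from complemented reporter fragments on ER-beta LBD homodimer in HEK293T was quantified against DMSO controls after 8 h treatment, fixation in 4% formaldehyde and Draq5 staining.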

The target of assay [6] is Estrogen receptor (Homo sapiens) (UniProt P03372). The assay can be described thus: OT_ER_ERaERa_0480: Odyssey Thera (OT) 8-hour HEK293T Protein-Complementation Assay for Estrogen Receptor-alpha/-alpha Homodimer (AID 2283351).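 Further: rise in fluorescence from reassembled reporter fragments on ERα LBD homodimer in nucleus or whole cell.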 The essentials:
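Read-out: fluorescence intensity rise relative to DMSO, nuclear for agonists, nuclear plus cytoplasmic for antagonists. Construct is the ERα LBD (aa 310-547) homodimer fragment-complementation pair, stably expressed in HEK293T; exposure 8 h.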

Assay [7] has as its target T1, Estrogen receptor (Homo sapiens) + Estrogen receptor beta (Homo sapiens). The assay is described as follows: OT_ER_ERaERb_1440: Odyssey Thera (OT) 24-hour HEK293T Protein-Complementation Assay for Estrogen Receptor-alpha/-beta Homodimer (AID 2283356).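 Further: heteromer of ER alpha and ER beta binding domains; hits raise reporter fluorescence and both agonists and antagonists give an increase.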 The essentials:
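Heterodimerisation of ERα (aa 310-547) and ERβ (aa 263-489) ligand binding domains was tracked as fluorescence gain in stably transfected HEK293T cells following 24 h dosing, normalised to DMSO controls.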

The target of assay [8] is Androgen Receptor/SRC-1 Co-activator, AR (gene 367) (UniProt P10275). The assay can be described thus: OT_AR_ARSRC1_0960: Odyssey Thera (OT) 16-hour HEK293T Protein-Complementation Assay for Androgen Receptor/SRC-1 Co-activator (AID 2283353).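 Further: actives raise the signal above DMSO so potency reflects increased AR and SRC-1 complex.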 The essentials: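 Readout: 488 nm nuclear-to-cytoplasmic fluorescence ratio from imaging of at least 400 cells per image, 16 h post-dose. Reporter is Venus YFP complementation between AR and SRC-1 fusions, stably expressed in HEK293T; activity scored upward relative to DMSO.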
Sequence of Androgen Receptor/SRC-1 Co-activator, AR (gene 367) (P10275 whole entry, looked up, the tested form may be a part): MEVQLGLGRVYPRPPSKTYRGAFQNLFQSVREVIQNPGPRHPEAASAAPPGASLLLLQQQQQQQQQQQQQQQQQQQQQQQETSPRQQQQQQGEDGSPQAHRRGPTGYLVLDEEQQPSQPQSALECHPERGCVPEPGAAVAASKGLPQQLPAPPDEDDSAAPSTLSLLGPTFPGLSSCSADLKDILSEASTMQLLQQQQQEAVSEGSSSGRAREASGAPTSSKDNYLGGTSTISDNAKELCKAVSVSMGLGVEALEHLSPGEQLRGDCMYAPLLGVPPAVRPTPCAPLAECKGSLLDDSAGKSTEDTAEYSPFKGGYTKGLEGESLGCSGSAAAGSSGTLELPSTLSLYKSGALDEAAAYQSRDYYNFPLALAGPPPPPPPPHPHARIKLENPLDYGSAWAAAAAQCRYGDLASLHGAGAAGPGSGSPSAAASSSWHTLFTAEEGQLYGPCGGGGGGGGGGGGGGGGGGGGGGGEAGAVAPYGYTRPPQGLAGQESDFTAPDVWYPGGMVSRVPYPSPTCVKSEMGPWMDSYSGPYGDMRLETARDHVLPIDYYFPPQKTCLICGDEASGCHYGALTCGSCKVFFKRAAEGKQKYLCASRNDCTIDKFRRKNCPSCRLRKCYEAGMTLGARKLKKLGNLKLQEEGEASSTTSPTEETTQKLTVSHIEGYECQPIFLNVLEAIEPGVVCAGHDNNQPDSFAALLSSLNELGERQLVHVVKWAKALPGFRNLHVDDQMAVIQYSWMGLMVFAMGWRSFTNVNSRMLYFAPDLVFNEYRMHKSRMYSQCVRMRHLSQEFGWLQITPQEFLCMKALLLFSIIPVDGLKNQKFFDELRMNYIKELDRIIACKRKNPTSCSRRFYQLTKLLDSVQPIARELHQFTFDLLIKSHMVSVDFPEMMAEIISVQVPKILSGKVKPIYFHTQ

For assay [9] the target is unchanged. The assay can be described thus: OT_AR_ARSRC1_0480: Odyssey Thera (OT) 8-hour HEK293T Protein-Complementation Assay for Androgen Receptor/SRC-1 Co-activator (AID 2283354).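 Further: hits raise the complementation signal above DMSO so AC50 marks enhancers.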 The essentials:
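After 8 h dosing, stably expressing HEK293T cells with split-Venus AR/SRC-1 fusions were imaged (488, 635nm). The 488nm N/C ratio per image gave the endpoint, analysed in the positive direction against DMSO.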

Structures are written as SMILES. Results filed as inconclusive are left out. Where a structure was tested more than once in an assay, its records may differ in their call. Calls of active or inactive are those of the source. How the source made its calls: active means hit-call score of the fitted dose curve at least 0.9, where 1 is the maximum; inconclusive means response in the unintended direction; inactive means score below 0.9.

Results on 52 molecules are retold here after PubChem BioAssay (EPA / NIEHS).

Sequence of Estrogen receptor (Homo sapiens) (P03372 whole entry, looked up, the tested form may be a part): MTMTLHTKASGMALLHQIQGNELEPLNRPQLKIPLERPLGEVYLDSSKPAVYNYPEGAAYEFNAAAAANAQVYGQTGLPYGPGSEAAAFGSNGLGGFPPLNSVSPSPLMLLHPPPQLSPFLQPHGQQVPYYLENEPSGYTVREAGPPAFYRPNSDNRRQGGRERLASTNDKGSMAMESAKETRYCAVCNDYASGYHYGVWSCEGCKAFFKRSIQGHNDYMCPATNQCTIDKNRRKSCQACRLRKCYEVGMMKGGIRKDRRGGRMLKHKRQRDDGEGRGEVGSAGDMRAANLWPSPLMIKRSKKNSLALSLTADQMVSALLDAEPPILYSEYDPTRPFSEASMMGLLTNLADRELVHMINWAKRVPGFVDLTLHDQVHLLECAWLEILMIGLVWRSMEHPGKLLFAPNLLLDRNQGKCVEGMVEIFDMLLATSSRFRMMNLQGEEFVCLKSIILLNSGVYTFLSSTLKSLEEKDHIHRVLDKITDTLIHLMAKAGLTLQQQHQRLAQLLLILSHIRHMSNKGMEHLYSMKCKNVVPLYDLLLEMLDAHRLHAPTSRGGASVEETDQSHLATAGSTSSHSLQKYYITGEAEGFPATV
T1 sequence (P03372 whole entry, looked up, the tested form may be a part): as above
T1 sequence (Q92731 whole entry, looked up, the tested form may be a part): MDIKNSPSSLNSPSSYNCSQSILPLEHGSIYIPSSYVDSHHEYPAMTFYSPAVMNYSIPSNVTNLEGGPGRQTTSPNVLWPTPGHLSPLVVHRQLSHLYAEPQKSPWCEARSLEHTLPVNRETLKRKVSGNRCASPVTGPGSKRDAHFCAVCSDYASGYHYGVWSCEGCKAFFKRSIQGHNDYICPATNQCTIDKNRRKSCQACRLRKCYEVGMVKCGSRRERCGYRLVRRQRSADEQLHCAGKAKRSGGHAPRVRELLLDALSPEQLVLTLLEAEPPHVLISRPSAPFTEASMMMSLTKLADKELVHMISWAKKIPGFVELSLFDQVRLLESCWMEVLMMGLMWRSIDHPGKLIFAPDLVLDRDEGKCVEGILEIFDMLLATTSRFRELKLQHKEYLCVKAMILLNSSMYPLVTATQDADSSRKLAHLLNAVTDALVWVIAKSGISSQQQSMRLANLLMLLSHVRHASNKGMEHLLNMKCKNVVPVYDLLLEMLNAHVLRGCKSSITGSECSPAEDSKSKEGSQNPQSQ
Sequence of Estrogen receptor beta (Homo sapiens) (Q92731 whole entry, looked up, the tested form may be a part): as above
Sequence of chimpanzee Androgen Receptor (AR), AR (gene 747460) (O97775 whole entry, looked up): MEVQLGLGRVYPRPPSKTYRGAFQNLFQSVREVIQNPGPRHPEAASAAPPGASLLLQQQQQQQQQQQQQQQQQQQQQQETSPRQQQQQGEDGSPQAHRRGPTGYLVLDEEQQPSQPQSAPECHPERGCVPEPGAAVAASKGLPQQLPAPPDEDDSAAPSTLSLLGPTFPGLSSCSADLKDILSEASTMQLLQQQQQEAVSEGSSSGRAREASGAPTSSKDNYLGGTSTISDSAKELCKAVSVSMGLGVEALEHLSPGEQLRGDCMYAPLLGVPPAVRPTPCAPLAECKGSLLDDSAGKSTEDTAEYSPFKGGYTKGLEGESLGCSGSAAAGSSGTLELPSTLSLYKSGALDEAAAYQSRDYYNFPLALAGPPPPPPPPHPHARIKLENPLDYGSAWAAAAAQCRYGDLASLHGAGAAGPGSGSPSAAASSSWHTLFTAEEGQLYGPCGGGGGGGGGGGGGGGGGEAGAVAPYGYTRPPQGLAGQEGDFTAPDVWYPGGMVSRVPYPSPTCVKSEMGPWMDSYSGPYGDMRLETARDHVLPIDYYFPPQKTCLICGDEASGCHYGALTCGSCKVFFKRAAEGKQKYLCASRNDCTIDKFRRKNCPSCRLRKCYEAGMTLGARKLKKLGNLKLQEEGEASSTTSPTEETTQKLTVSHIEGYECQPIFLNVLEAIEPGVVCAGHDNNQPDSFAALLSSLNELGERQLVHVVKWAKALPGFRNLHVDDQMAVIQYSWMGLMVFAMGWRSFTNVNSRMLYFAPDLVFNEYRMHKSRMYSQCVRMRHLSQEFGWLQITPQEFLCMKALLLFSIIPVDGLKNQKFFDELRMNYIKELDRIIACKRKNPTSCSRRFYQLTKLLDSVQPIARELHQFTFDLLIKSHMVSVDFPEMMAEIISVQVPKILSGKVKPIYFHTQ

With `CC(=O)CC(=O)N(C)C`, the result in [1], in assay [2], in [3], in assay [4] and in [5] was inactive.
For the molecule `CC(C)CCCC(C)(C)O`, the molecule was classed as inactive in assay [1], in assay [3], in assay [6] and in [7].
The AC50 is the concentration giving half of the maximal activity seen. Regarding `O=C1OC2(c3ccc(O)cc3Oc3cc(O)ccc32)c2ccccc21`, the AC50 is 13.5 µM (active) in assay [1] and 9.78 µM (active) in [2]. The outcome in [1], in assay [2], in assay [3], in [6] and in assay [5] was inactive.
`CN(C)CCC=C1c2ccccc2CCc2ccccc21`: the outcome in assay [2] was inactive.
`CCCCCCCCCCO[C@@H]1O[C@H](CO)[C@@H](O)[C@H](O)[C@H]1O`: the outcome in [1], in assay [3], in [6], in [7] and in assay [5] was inactive.
For the molecule `O=S1(=O)CC(Cl)(Cl)C(Cl)(Cl)C1`, the AC50 in assay [2] was 18.5 µM (active).
Regarding `CCCCCC(=O)O[C@]1(C(C)=O)CC[C@H]2[C@@H]3CCC4=CC(=O)CC[C@]4(C)[C@H]3CC[C@@]21C`, the AC50 in assay [1] was 1.12 µM (active); in assay [7], 4.65 µM (active). For the same molecule, the molecule was classed as inactive in [3], in assay [4] and in assay [5].
As to `CCC(C)(C)c1cc(O)c(C(C)(C)CC)cc1O`, the molecule was classed as inactive in assay [2].
The same measure, in the same setting: next, `Nc1cc([N+](=O)[O-])ccc1C(=O)O`: “inactive”.
In the case of `CCCCCCOc1ccc(O)cc1`, the AC50 in [2] was 12 µM (active); in assay [3], 13.6 µM (active); in assay [6], 18.3 µM (active); in assay [4] it was 12 µM (active); in assay [8] it was 75.1 µM (active); in assay [9], 78.3 µM (active). In addition, the AC50 in assay [7] and in [5] was 11.9 µM (active) throughout.
On to `CN(C)c1ccc(C=O)cc1`, for which, in [2], the molecule was called inactive.
Take `C=CCOCC(O)CO` (configuration not stated): the AC50 in assay [1] was 1.33 µM (active).
Turning to `CCCCCCC(C)O` (configuration not stated), in assay [2], the AC50 was 43.2 µM (active). For the same molecule, the result in [3], in [6], in assay [4], in assay [7] and in assay [5] was inactive.
In the case of `CCCCCCCCCOS(=O)(=O)O`, in assay [2], the AC50 is 11.1 µM (active). Moreover, the molecule was called inactive in assay [3], in [4] and in assay [5].
Take `CCOCC(C)O` (configuration not stated): the call in assay [2], in [3], in [4] and in assay [5] was inactive.
For the molecule `CC(=O)Oc1c(C)c(C)c2c(c1C)CC[C@@](C)(CCC[C@H](C)CCC[C@H](C)CCCC(C)C)O2`, the molecule was called inactive in [3] and in [6].
Take `COc1ccc(OC)cc1`: the molecule was called inactive in [3] and in assay [6].
On to `CC1=CCC(=C(C)C)CC1`, for which the molecule was called inactive in [3] and in assay [6].
Consider `NC(N)=S`, for which the outcome in assay [3] was inactive.
As to `CN1CCc2cccc3c2[C@H]1Cc1ccc(O)c(O)c1-3`, the half-maximal activity concentration (AC50) in [2] is 0.02 µM (active); in [7] it was 4.59 µM (active). In addition, the outcome in assay [3], in assay [6] and in [5] was inactive.
For the molecule `c1ccc(OCCOc2ccccc2)cc1`, the result in assay [2], in [3], in [4], in assay [7] and in assay [5] was inactive.
On to `CCC(=O)OC(C)(C)C1CC=C(C)CC1` (configuration not stated), for which the molecule was called inactive in assay [2], in [3], in assay [6], in assay [4] and in [5].
For `CC(=O)OC(C)(C)C1CC=C(C)CC1` (configuration not stated), the call in [3] was inactive.
As for `CC12CCC(C1)C(C)(C)C2O` (configuration not stated), the molecule was called inactive in assay [2], in assay [3], in assay [6], in assay [4], in [7] and in [5].
Turning to `CCC(C)(C)C1CCC(=O)CC1`, the AC50 in assay [2] is 0.983 µM (active). Besides, the outcome in assay [3], in assay [6], in assay [8] and in assay [9] was inactive.
On to `c1coc(CNc2ncnc3nc[nH]c23)c1`, for which the call in [3] was inactive.
On to `C1=COCCC1`, for which the call in [3] was inactive.
Take `Cc1cccc(C)c1`: the call in assay [3] and in [6] was inactive.
For `O=C(O)C1=NN(c2ccc(S(=O)(=O)O)cc2)C(=O)C1`, the outcome in assay [3] was inactive.
As for `O=Cc1ccccc1O`, the half-maximal activity concentration (AC50) in assay [3] is 92 µM (active). The molecule was called inactive in [6].
In the case of `CCNC(=S)NCC`, the molecule was classed as inactive in assay [2], in [3], in assay [6], in [4], in assay [7] and in assay [5].
On to `Cc1cccc(O)c1`, for which the result in assay [2], in assay [3], in assay [4] and in assay [5] was inactive.
On to `COc1ccccc1O`, for which the outcome in assay [2], in assay [3], in assay [7] and in assay [5] was inactive.
In the case of `CC(O)CN` (configuration not stated), the result in [2], in assay [3], in assay [6], in assay [4] and in assay [5] was inactive.
For `CCCCCCCCOC(=O)c1ccc(O)cc1`, the AC50 in [2] was 2.7 µM (active); in assay [3] it was 32.8 µM (active); in assay [6] it was 20.9 µM (active); in assay [4], 10.1 µM (active); in assay [5], 8.39 µM (active).
Consider `CCCCCCCCOC(C)=O`, for which the call in assay [3] and in assay [6] was inactive.
Regarding `CCc1cccc(O)c1`, the result in assay [2], in [3], in assay [4] and in [5] was inactive.
In the case of `CC(=O)C1C(=O)C=C(C)OC1=O` (configuration not stated), the call in [2], in [3], in assay [6], in assay [4] and in assay [5] was inactive.
On to `C=C(C)C(=O)OCCC(C)OC(=O)C(=C)C` (configuration not stated), for which the molecule was called inactive in [3] and in assay [6].
On to `CC(C)(C)c1ccc(S)cc1`, for which the AC50 in assay [2] is 0.283 µM (active). Moreover, the call in assay [3], in assay [7] and in [5] was inactive.
Regarding `O=C(O)c1ccccc1O`, the result in assay [3] was inactive.
For `CC1=CCC(C(C)C)=CC1`, in [3], the outcome was inactive.
As for `CCCO[Si](OCCC)(OCCC)OCCC`, the molecule was called inactive in assay [3], in assay [6] and in assay [5]. In addition, the AC50 in [4] is 38.3 µM (active).
Turning to `CCCc1ccc(N)cc1`, the outcome in [3], in assay [6], in assay [4], in assay [7] and in [5] was inactive.
For the molecule `CCC(C)(C)C1CCC(OC)CC1` (configuration not stated), the result in assay [3], in [6], in assay [4] and in [5] was inactive.
Take `CC(=O)c1ccc2ccccc2c1`: the molecule was classed as inactive in [3], in [6], in assay [4] and in assay [5].
With `CCCCCCCCCCCCN1CCOCC1`, the outcome in assay [3], in assay [6] and in assay [5] was inactive. The AC50 is 50 µM (active) in [4] and 68 µM (active) in assay [7].
`CCO[Si](CC)(OCC)OCC`: the molecule was called inactive in assay [3], in assay [6], in assay [4], in assay [8], in assay [9] and in assay [5].
As for `C=C(C)C(N)=O`, the molecule was called inactive in [3] and in [6].
With `CC(=O)C1=C(C)[C@@H]2C[C@@]3(C1)[C@H](C)CC[C@H]3C2(C)C`, the concentration at half-maximal activity (AC50) in [3] is 72.1 µM (active); in assay [6] it was 21.6 µM (active); in assay [4], 12.4 µM (active); in [7], 58.1 µM (active); in assay [5], 12.8 µM (active).
Consider `[Na+]`, for which the outcome in assay [3], in [6], in assay [4] and in [5] was inactive.
For `CCC(C)COC(=O)CC(C)C` (configuration not stated), the result in [3], in assay [6], in assay [4], in assay [7] and in [5] was inactive.
